G9a inh – qHTS Assay for Inhibitors of Histone Lysine Methyltransferase G9a; Potency, µM (doses to about 102 µM), inactives show at the highest dose activity, negative = inhibition, hits mostly inhibitors; G9a H3K9 monomethylation, AlphaScreen, 2 h; 350,000 tested, 8.8% active; Histone-lysine N-methyltransferase EHMT2 (Homo sapiens), Q96KQ7; also: potency is read from the fitted curve at half-maximal effect; % is scaled to controls: 0 for no effect and ±100 for the full control effect; nearly all actives have a fitted effect of over 75% in size
Target sequence (Q96KQ7 913-1193 limits assumed): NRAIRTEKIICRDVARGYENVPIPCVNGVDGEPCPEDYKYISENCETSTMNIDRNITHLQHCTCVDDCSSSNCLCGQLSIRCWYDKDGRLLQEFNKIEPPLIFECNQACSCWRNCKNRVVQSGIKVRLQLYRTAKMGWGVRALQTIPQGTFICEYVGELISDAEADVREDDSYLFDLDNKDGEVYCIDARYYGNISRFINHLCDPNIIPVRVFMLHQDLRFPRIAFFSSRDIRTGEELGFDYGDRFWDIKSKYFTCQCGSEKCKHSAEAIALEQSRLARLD
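Signal arises when biotinylated H3K9 peptide, once monomethylated, bridges streptavidin donor and antibody-captured acceptor beads. Enzyme at 20 nM was preincubated 15 min with test compounds; peptide 500 nM and SAM 20 uM then reacted for 2 h.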
BAZ2B inh – qHTS Assay for Inhibitors of BAZ2B. AlphaScreen BAZ2B-H3K14Ac peptide displacement. Potency, µM (titrated, usually from 114 µM), for the others: at the highest dose activity change, negative = inhibition, hits mostly inhibitors. AID 504333, 2011. 360,000 tested, 4.4% active. Bromodomain adjacent to zinc finger domain protein 2B (Homo sapiens), Q9UIF8; also: potency is read from the fitted curve at half-maximal effect; % is scaled to controls: 0 for no effect and ±100 for the full control effect; nearly all actives have a fitted effect of over 60% in size
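AlphaScreen luminescence quantifies BAZ2B engagement of H3K14Ac peptide; the protein and biotinylated peptide are both at 50 nM final, buffer PBS pH 7.4 with 0.01% Tween-20, all steps at room temperature.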
HP1b chromo inh – HTS for Inhibitors of HP1-beta Chromodomain Interactions with Methylated Histone Tails; AlphaScreen HP1-beta / biotin-H3K9me3 peptide binding; 390,000 tested, 0.56% active; Chromobox protein homolog 1 (Homo sapiens), P83916; Potency, µM (series often up to 114 µM), for the others: top-dose activity change, negative = inhibition, usual class: inhibitors; also: potency is read from the fitted curve at half-maximal effect; nearly all actives have a fitted effect of over 70% in size
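Compound inhibition of the preformed complex between 50 nM HP1-beta and 50 nM biotinylated H3K9me3 peptide was read by AlphaScreen. Buffer was PBS pH 7.4 with 0.01% Tween-20. Incubations ran 30 min at room temperature, with 10 ug/mL donor/acceptor beads.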
PLK1 PBD inh – qHTS for Inhibitors of PLK1-PDB (polo-like kinase 1 - polo-box domain): Primary Screen; 360,000 tested, 2.8% active; Serine/threonine-protein kinase PLK1 (Homo sapiens), P53350; Potency, µM, for the others: max response, negative = inhibition, usual class: inhibitors; Plk1 PBD binding of FITC phosphopeptide, fluorescence polarization; also: potency is read from the fitted curve at half-maximal effect; series mostly up to about 57 µM; % is scaled to controls: 0 for no effect and ±100 for the full control effect; nearly all actives have a fitted effect of over 65% in size
JMJD2A Tudor – qHTS Assay for Inhibitors of JMJD2A-Tudor Domain | Lysine-specific demethylase 4A (Homo sapiens), O75164 | AlphaScreen JMJD2A-Tudor / H3K4me3 peptide binding | Potency, µM (top dose mostly 114 µM), for inactives: top-dose activity change, negative = inhibition, actives largely listed as inhibitors | 390,000 tested, 4.4% active | AID 504339, 2011; also: potency is read from the fitted curve at half-maximal effect; % is scaled to controls: 0 for no effect and ±100 for the full control effect; nearly all actives have a fitted effect of over 50% in size
PI5P4Ka inh – qHTS for Inhibitors of phosphatidylinositol 5-phosphate 4-kinase (PI5P4K); max response, %; AID 652105, 2013; PI5P4Kalpha enzyme, ADP-Glo luminescence, 60 min; active compounds read low; 330,000 tested, 1.2% active; active = max response of -50% or lower; inconclusive = between -30% and -50%; inactive = -30% or higher; also: value at the top dose of about 77 µM; % is scaled to controls: 0 for no effect and ±100 for the full control effect
Target sequence (P48426 whole entry, looked up): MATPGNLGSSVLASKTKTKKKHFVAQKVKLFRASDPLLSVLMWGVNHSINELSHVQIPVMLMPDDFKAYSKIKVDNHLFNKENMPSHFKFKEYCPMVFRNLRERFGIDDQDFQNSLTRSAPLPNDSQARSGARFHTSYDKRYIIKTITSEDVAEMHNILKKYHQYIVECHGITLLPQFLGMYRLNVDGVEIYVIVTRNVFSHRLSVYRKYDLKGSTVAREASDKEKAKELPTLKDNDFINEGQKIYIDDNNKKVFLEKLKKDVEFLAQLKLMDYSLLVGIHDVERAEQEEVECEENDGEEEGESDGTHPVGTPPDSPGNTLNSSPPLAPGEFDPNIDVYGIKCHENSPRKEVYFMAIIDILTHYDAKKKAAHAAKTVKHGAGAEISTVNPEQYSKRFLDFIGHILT
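Quantitative HTS of the MLSMR library against PI5P4Kalpha with substrate. ATP added last at 5 microM final; room temperature, 60 minutes. Remaining ATP depleted, ADP converted and read as luminescence.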
* marks the source's active call; other numbers are inactive results; u = inconclusive; x = no result given; [ ] = another dose, or the depositor's remark. Sampled rows, rich in hits. Any-hit rate of the full collection: about 12%. Unless noted, calls follow the shape of the dose curve; as a rule, active = well fitted curve in the direction sought with a large enough effect; inconclusive = small, poorly fitted or top-dose-only effect, or another doubt; inactive = no such curve, though single readings can be large; an effect the other way counts as inactive or inconclusive.

SMILES | G9a inh | BAZ2B inh | HP1b chromo inh | PLK1 PBD inh | JMJD2A Tudor | PI5P4Ka inh
O=c1[nH]c(=O)c2nnc(N/N=C/c3ccccc3F)nc2[nH]1 | -5.2% | -1.2% | 43.5% | -3.5% | -16.4% | -88.0*
CCOc1ccc(N=Nc2c(C)[nH]n(-c3ccccc3)c2=O)cc1 | 0.6%[0.501 µM] | u | -5.7% | -16.3% | u | -2.6
CC(=O)N(C)c1ccc(N=Nc2c(C)[nH]n(C(N)=S)c2=O)cc1 | 7.6%[59 µM] | -13.0% | 43.8% | u | -15.5% | -10.5
Cc1occc1-c1nnc(SCCCC(=O)c2ccc(F)cc2)n1C | 50.1µM* | u | 7.3% | -9.8% | -29.3% | -9.5
CC(=O)OCCCN(C)CC/C=C1/c2ccccc2CSc2ccccc21 | x | x | 26.6% | -12.8% | -18.0% | 0.6
COc1ccccc1OCCOCCOc1ccc(C)cc1Br | 142.2%[59 µM] | 139.9% | 244.2% | -6.2% | 103.5% | 1.0
COc1cccc(N2CCN(CC(=O)C34CC5CC(CC(C5)C3)C4)CC2)c1 | -23.3% | u | 3.9% | 0.2% | -22.0% | 2.1
C#CCOc1ccc(/C=C2/C(=O)N(c3cccc(C(=O)O)c3)N=C2C)cc1OC | x | -36.9% | -10.8% | 1.89µM* | u | -18.8
CCn1c(=O)cc(OCC(=O)NC(C)c2ccc3c(c2)OCCO3)c2ccccc21 (stereo not drawn) | 3.9%[59 µM] | -2.2% | u | 26.7µM* | u | -7.2
O=C(O)c1ccc(N2C(=O)CSC2=S)cc1 | x | x | 34.2% | -10.5% | 8.4% | -6.5
CC(=O)Nc1ccc(NC(=O)c2nccnc2C(=O)O)cn1 | 20.5% | 50.1µM* | 11.1% | -6.9% | -9.1% | 0.0
CCOc1ccc(S(=O)(=O)N(CC(=O)N/N=C/c2ccc(-c3ccc([N+](=O)[O-])cc3)o2)c2ccccc2)cc1 | 1.58µM* | 22.4µM* | -21.5% | -10.1% | 28.2µM* | -66.9*
O=C(/C=C/c1ccc2c(c1)OCO2)c1ccco1 | 25.4%[59 µM] | -36.4% | -13.7% | -6.0% | -15.0% | -14.0
Cc1ccc(NS(=O)(=O)c2ccc(NC(=O)N3CCCC3)cc2)cc1C | 0.0%[59 µM] | 4.0% | 26.1%[57 µM] | x | -10.6% | x
COc1ccc(-c2nc3cccc(C)n3c2NCc2ccco2)cc1OC | 44.7µM* | 50.1µM* | -15.6% | -16.1% | u | -6.3
O=C(CN1CCN(c2ccc(F)cc2)CC1)NCc1ccc(F)cc1 | 4.7% | -23.5% | 24.4% | -5.8% | -5.7% | 6.9
O=C(NCCCn1ccnc1)Nc1ccc(Cl)c(Cl)c1 | -4.4%[59 µM] | 39.8µM* | 24.3% | -4.6% | u | 3.3
CN(C)c1ccc(NC(N)=S)cc1 | 10µM* | u | -1.5% | -10.6% | -31.9% | -6.9
CCOC(=O)C1C(=O)NC(SCC(N)=O)=C(C#N)C1c1ccccc1OCC (stereo not drawn) | 20µM* | -28.0% | -15.1% | -24.1% | u | -7.1
COc1cc(/C=N/N(C)c2ccccc2)cc(Cl)c1O | u | 44.7µM* | 22.4µM* | 0.6% | 25.1µM* | 3.0
O=C(OC1CCOC1=O)c1ccccc1C(=O)c1ccc(Cl)c([N+](=O)[O-])c1 (stereo not drawn) | u | u | 10.2% | -30.0% | -21.8% | -5.9
COC(=O)c1ccccc1NC(=O)Cn1c(=O)n(CCCC(=O)NCc2ccccc2OC)c(=O)c2ccccc21 | 1.6%[59 µM] | 2.2% | 26.1% | x | 14.0% | x
COc1ccc(/C=N/n2c(-c3cc(C)[nH]n3)n[nH]c2=S)cc1OC | x | u | 16.3% | -0.8% | 3.55µM* | -15.4
COc1ccccc1-n1c(=O)c2c3c(sc2n2c(=S)[nH]nc12)CCC3 | 3.16µM* | -29.9% | 17.2% | -19.8% | 14.1µM* | -14.8
COc1ccc(C2=Nc3ccccc3NC(c3cccs3)=N2)cc1 | 3.9%[59 µM] | -0.7% | 4.4% | x | -22.6% | x
SMILES | G9a inh | BAZ2B inh | HP1b chromo inh | PLK1 PBD inh | JMJD2A Tudor | PI5P4Ka inh
CCN(CC)S(=O)(=O)c1ccc(Cl)c(NC(=O)c2cc(Cl)cc(Cl)c2)c1 | 20.9%[59 µM] | 7.2% | 7.0% | -8.8% | 0.0% | -9.9
O=c1[nH]c(=S)[nH]nc1Cc1ccc(Cl)c(Cl)c1 | 50.1µM* | 16.2% | 30.8% | -20.0% | -9.1% | -75.8*
Cc1ccc(-c2[nH]c3ccccc3c2C(C[N+](=O)[O-])c2ccco2)cc1 (stereo not drawn) | u | -2.4% | -6.9% | -12.1% | u | -19.6
CCCN(CC(=O)Nc1cccc(S(N)(=O)=O)c1)CC(=O)Nc1ccc(F)c(F)c1F | 13.2% | -9.2% | 44.3% | 0.3% | -4.4% | 0.9
CCC1(C)Cc2c(sc3nc(SCC(=O)c4ccccc4)[nH]c(=O)c23)CO1 (stereo not drawn) | x | -1.5% | -15.6% | -4.9% | -40.0% | 9.4
CCOc1ccc(CCNC(=O)C2CCN(C(=O)N(C)C)CC2)cc1OCC | -5.7%[59 µM] | 2.1% | 9.9% | -7.1% | 89.1µM* | x
Cc1ccc(N2C(=O)CS/C2=C(\C(Cl)=C(Cl)Cl)[N+](=O)[O-])cc1 | 20µM* | 44.7µM* | u | -20.5% | 39.8µM* | x
O=C(CCCCCN1C(=O)CCC1=O)Nc1ncn[nH]1 | 13.1%[12.7 µM] | 50.1µM* | 47.2% | -7.4% | 50.1µM* | 4.2
O=C(O)C1=CC[C@@H](c2ccc(Cl)cc2)N(S(=O)(=O)c2ccc(Cl)cc2)[C@H]1c1ccc(Br)cc1 | x | x | 0.8% | 26.7µM* | -26.0% | -28.3
C=C(C(=O)c1ccccc1)C(NC(C)(C)C)c1ccccc1 (stereo not drawn) | x | x | 35.0% | -15.8% | -7.6% | 0.6
CCCCN(C)c1c(C)nc2ccc(C(=O)N(C)Cc3ccco3)cn12 | x | x | x | -3.7% | x | -0.9
Clc1ccc(-c2cnn3c(-c4ccncc4)ccnc23)cc1 | -31.0% | -24.9% | -0.7% | -9.0% | -33.8% | 2.6
Cc1ccc(NC(=O)CN2C(=O)S/C(=C\c3cc(C)n(-c4ccc(C(=O)O)cc4)c3C)C2=O)cc1 | x | 50.1µM* | 2.3% | 26.7µM* | u | u
CC(c1ccccc1)N1C(=O)/C(=C/c2ccncc2)SC1=S (stereo not drawn) | 28.2µM* | 15.8µM* | u | -26.7% | 15.8µM* | 2.3
CCCc1cc(=O)[nH]c(SCCc2ccccc2)n1 | -8.9% | 9.9% | 29.5% | 3.3% | 2.6% | -1.0

Bioassay records from PubChem BioAssay.
